# Results as given in the supplement of paper PMC7156485.
# ± gives the standard deviation of the averaged measurements.
# Tests used:
# Conditions in all cases: concentration: 10 µM; 24 h
# [1] = test system: HCC1569; assay: cell number relative to DMSO (% of DMSO); higher = more cells (less growth inhibition / toxicity)
# In short: (§1)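 In 384-well plates holding 800 HCC1569 or TDF cells per well in RPMI with 10% FBS, compounds were tested at 10 µM for 24 h at 37 °C in triplicate. Fixation used 3.7% formaldehyde. Staining used a rabbit anti-H1.0 antibody with an AlexaFluor 647 secondary, plus DAPI. Each value, H1.0 nuclear intensity or cell number, is a median of replicates shown as percent of the plate control, and HCC1569 values were smoothed for positional effects.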
# [2] = test system: TDF; assay: as above
# In short: as §1
# [3] = test system: HCC1569; assay: H1.0 immunofluorescence intensity relative to DMSO (% of DMSO); higher = stronger H1.0 induction, active = 140 or more
# In short: as §1
# [4] = test system: TDF; assay: H1.0 immunofluorescence intensity relative to DMSO (% of DMSO); higher = stronger H1.0 induction, active = 120 or more
# In short: as §1
# 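Wherever H1.0 immunofluorescence intensity relative to DMSO is given: TDF is a line of transformed human dermal fibroblasts of mesenchymal origin.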
# 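Wherever cell number relative to DMSO is given: TDF denotes transformed human dermal fibroblasts of mesenchymal origin.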
SMILES,cell number [1],cell number [2],H1.0 immunofluorescence intensity [3],H1.0 immunofluorescence intensity [4]
CCN(CC)CCNC(=O)c1c(C)[nH]c(C=C2C(=O)Nc3ccc(Cl)cc32)c1C,22.9,1.9,213 (active),–
Clc1ccc(N/N=C(\c2ccccc2)c2ccccn2)nc1,73.1,1.54,111 (inactive),–
CCC(C)(C)C(=O)OC1CC(C)C=C2C=CC(C)C(CCC3CC(O)CC(=O)O3)C21 (configuration not stated) [Simvastatin],–,–,106 (inactive),120 (inactive)
CCOC(=O)N1CCC(=C2c3ccc(Cl)cc3CCc3cccnc32)CC1 [Loratadine],–,–,103 (inactive),98.3 (inactive)
O=S(=O)(NCc1cccc2ccccc12)c1cc(Cl)c(Oc2cccc(N3CCNCC3)c2)s1,8.55,0.28,122 (inactive),–
N#Cc1ccc2c(c1)CCN(CCC1CCC(NC(=O)c3ccnc4ccccc34)CC1)C2 (configuration not stated),–,–,158 (active),90.6 (inactive)
Cc1ccccc1N(C)C(=O)c1ccc(S(=O)c2nccs2)c([N+](=O)[O-])c1 (configuration not stated),9.73,4.15,131 (inactive),–
COc1ccc(C2CC(=O)c3c(O)cc(OC4OC(COC5OC(C)C(O)C(O)C5O)C(O)C(O)C4O)cc3O2)cc1O (configuration not stated) [Hesperidine],107,102,84.8 (inactive),93.2 (inactive)
Cc1c(C(=O)NN2CCCCC2)nn(-c2ccc(Cl)cc2Cl)c1-c1ccc(I)cc1,–,–,96.5 (inactive),92 (inactive)
O=C(c1ccc(Nc2nccc(-c3cc4ccccc4s3)n2)cc1)N1CCC(N2CCCC2)CC1,61.6,3.45,174 (active),–
O=C1c2ccccc2-c2nc3nnnn3nc21 [PDK1/Akt/Flt Dual Pathway Inhibitor],41.8,3.4,56.9 (inactive),–
NC(=O)Nc1cc(-c2cccc(F)c2)sc1C(=O)NC1CCCNC1 (configuration not stated),19.9,1.8,60.3 (inactive),–
CC(=O)C1(O)Cc2c(O)c3c(c(O)c2C(OC2CC(N)C(O)C(C)O2)C1)C(=O)c1ccccc1C3=O (configuration not stated) [Idarubicin],49.1 ± 12,5.14 ± 3,584 (active),–
O=C(O)C1=CC(O)C(O)C(O)C1 (configuration not stated) [Shikimic acid],–,–,100 (inactive),97.5 (inactive)
"C=CC(=O)N1C/C(=C\c2ccc([N+](=O)[O-])cc2)C(=O)/C(=C/c2ccc([N+](=O)[O-])cc2)C1 [1-acryloyl-3,5-bis((E)-4-nitrobenzylidene)piperidin-4-one]",17.5,0.39,145 (active),–
Cc1cc(Nc2ccc(NC(=O)c3ccc(Nc4ccnc5ccccc45)cc3)cc2)nc(N)n1,13.5,0.96,83.8 (inactive),–
c1ccc2c(Oc3nc(Nc4ccc(N5CCOCC5)cc4)c4ncn(C5CCCCC5)c4n3)cccc2c1,84.3,92.2,150 (active),101 (inactive)
COc1ccc(Cn2cc(C(=O)O)c(=O)c3ccccc32)cc1,–,–,116 (inactive),98.8 (inactive)
COc1ccc(CCN(C)CCCC(C#N)(c2ccc(OC)c(OC)c2)C(C)C)cc1OC (configuration not stated) [Verapamil],–,–,98.6 (inactive),90.6 (inactive)
CC12CCC3c4ccc(O)cc4CCC3C1CCC2O (stereo not drawn) [beta-Estradiol],90.6,89.3,95.3 (inactive),101 (inactive)
C[C@H](C(=O)O)c1cccc(C(=O)c2ccccc2)c1 [(S)-(+)-Ketoprofen],–,–,100 (inactive),99 (inactive)
O=C(O)c1cc(N(Cc2ccccc2O)Cc2cc(O)ccc2O)ccc1O [Lavendustin A],105,89.4,97.9 (inactive),108 (inactive)
